Rows were chosen to be rich in hits. Some 32% of all compounds tested hit in one or more screens of this group.
PostGolgi yeast = phenotypic screen on post-Golgi transport, primary screen | post-Golgi transport phenotypic cell assay | 98,000 compounds, 0.9% hits | inhibition, % at 10 µM;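 also: yeast cells grown in 1536-well plates; yeast grown about 18 h at 30C before absorbance read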
CYP2C19 activ = human CYP2C19 activators, primary screen, biochemical, luminescence | Cytochrome P450 2C19 (Homo sapiens), P33261 | 96,000 tested, under 10 active | recombinant CYP2C19, luciferin-H EGE luminescence; hits give high values; 0 = fully inhibited enzyme, 1 = untreated enzyme | activation factor at 5 µM;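 active = activation factor of at least 2 at 5 µM in the primary screen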;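 also: 0 = wells with 2.5 mM tranylcypromine and 1 = vehicle-only wells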
PostGolgi ctrl = growth inhibition of yeast control strain, primary screen, counter-screen for post-Golgi transport modulator project; efflux-deficient yeast background strain, growth absorbance A615, 16 h; inhibition, % at 10 µM; 98,000 compounds, 5% hits; AID 738, 2007
CYP2C9 inh = blockers of cytochrome P450 2C9 activity – biochemical, luminescence, ADME assay, primary screen; 96,000 compounds, 20% hits; AID 777, 2007; P11712; CYP2C9 Supersomes, luciferin-H conversion; inhibition, % at 5 µM;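 active = blocking of liver enzyme CYP2C9 beyond about 50% at 5 µM, limit read from the data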
Target sequence (P11712 whole entry, looked up): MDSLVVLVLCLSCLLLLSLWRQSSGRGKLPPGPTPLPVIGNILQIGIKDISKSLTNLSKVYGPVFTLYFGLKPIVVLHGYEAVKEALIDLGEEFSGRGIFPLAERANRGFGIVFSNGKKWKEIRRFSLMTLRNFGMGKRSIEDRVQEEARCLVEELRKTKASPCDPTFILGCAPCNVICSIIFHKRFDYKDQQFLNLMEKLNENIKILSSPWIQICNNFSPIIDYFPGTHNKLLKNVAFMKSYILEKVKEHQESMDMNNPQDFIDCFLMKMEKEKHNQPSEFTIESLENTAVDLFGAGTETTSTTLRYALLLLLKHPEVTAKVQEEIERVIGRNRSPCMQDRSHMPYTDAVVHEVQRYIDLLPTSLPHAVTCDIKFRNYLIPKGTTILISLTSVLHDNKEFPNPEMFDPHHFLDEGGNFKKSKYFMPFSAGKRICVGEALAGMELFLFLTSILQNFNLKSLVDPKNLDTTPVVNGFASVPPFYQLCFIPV
CYP2C19 inh = blockers of cytochrome P450 2C19 activity – biochemical, luminescence, ADME assay, primary screen | P33261 | CYP2C19 Supersomes, luciferin-H EGE luminescence, 30 min | inhibition, % at 5 µM | 96,000 compounds, 21% hits;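 active = CYP2C19 inhibition above a set limit at 5 µM in the primary screen, cut at about 50% in these data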;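 also: plate controls were negative control wells for no effect and 2.5 mM tranylcypromine positive control for full effect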
CYP2C9 act = human CYP2C9 activators, primary screen, biochemical, luminescence. activation factor at 5 µM. recombinant CYP2C9, luciferin-H conversion; hits give high values; factor 1 = untreated enzyme, 0 = blocked. 96,000 compounds, 1.4% hits. Cytochrome P450 2C9 (Homo sapiens), P11712;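 active = activation factor of 2 or more for CYP2C9 at a 5 µM dose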;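 also: 0 = sulfaphenazole-blocked wells and 1 = vehicle-only wells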
An asterisk follows results filed as active. Rule as the data show it, unless noted: active = inhibition above about 30%; inactive = the rest.

Results for CCCCCn1c(=O)[nH]c2cc(C(=O)NCCCN3CCC(C)CC3)ccc2c1=O ?
PostGolgi yeast: -3; CYP2C19 activ: 0.6; PostGolgi ctrl: -3; CYP2C9 inh: 16; CYP2C19 inh: 38; CYP2C9 act: 0.8

What do the screens show for `Cc1ccc2c(CC(=O)N3CCN(S(=O)(=O)c4ccc5c(c4)OCCO5)CC3)coc2c1`?
PostGolgi yeast: 9; CYP2C19 activ: 0.6; PostGolgi ctrl: 24; CYP2C9 inh: 72*; CYP2C19 inh: 41; CYP2C9 act: 0.3

Results for Cc1onc(-c2ccccc2Cl)c1C(=O)Nc1nnc(-c2cccc([N+](=O)[O-])c2)s1 ?
PostGolgi yeast: 1; CYP2C19 activ: 1.1; PostGolgi ctrl: 29; CYP2C9 inh: 20; CYP2C19 inh: -7; CYP2C9 act: 0.8

Results for CCOC(=O)c1c(N)sc2c1CCS(=O)(=O)C2 ?
PostGolgi yeast: 3; CYP2C19 activ: 0.9; PostGolgi ctrl: 20; CYP2C9 inh: 6; CYP2C19 inh: 6; CYP2C9 act: 0.9

How did COc1ccc(Br)cc1C1CC(=O)N2CN(Cc3ccccc3)CSC2=C1C#N (stereo unspecified) do in these assays?
PostGolgi yeast: -16; CYP2C19 activ: 0.3; PostGolgi ctrl: 0; CYP2C9 inh: 94*; CYP2C19 inh: 70*; CYP2C9 act: 0.1

Results for CCCC(=O)Nc1ccccc1NC(=O)C1CCCCC1 ?
PostGolgi yeast: 3; CYP2C19 activ: 1; PostGolgi ctrl: 9; CYP2C9 inh: 4; CYP2C19 inh: 2; CYP2C9 act: 1

How did O=P(c1ccccc1)(c1ccccc1)C(O)c1ccncc1 (stereo unspecified) do in these assays?
PostGolgi yeast: 4; CYP2C19 activ: 0.7; PostGolgi ctrl: 9; CYP2C9 inh: 13; CYP2C19 inh: 27; CYP2C9 act: 0.9

Results for Cc1cccc2c1OCC/C2=N\NC(=O)COc1ccccc1 ?
PostGolgi yeast: -2; CYP2C19 activ: 0.8; PostGolgi ctrl: 18; CYP2C9 inh: 35; CYP2C19 inh: 23; CYP2C9 act: 0.6

What do the screens show for `CCOc1ccccc1NC(=O)CSc1nc2c(c(=O)n1C)SC(C)C2` (stereo unspecified)?
PostGolgi yeast: -10; CYP2C19 activ: 0.8; PostGolgi ctrl: 10; CYP2C9 inh: 61*; CYP2C19 inh: 16; CYP2C9 act: 0.4

Results for CCOc1ccccc1N1CCN(S(=O)(=O)c2cccc3nsnc23)CC1 ?
PostGolgi yeast: -1; CYP2C19 activ: 0.1; PostGolgi ctrl: 14; CYP2C9 inh: 70*; CYP2C19 inh: 94*; CYP2C9 act: 0.3

What do the screens show for `Cc1ccc(C)c(S(=O)(=O)NC(CCC(N)=O)C(=O)O)c1` (stereo unspecified)?
CYP2C19 activ: 1.2; CYP2C9 inh: -19; CYP2C19 inh: -18; CYP2C9 act: 1.2

Results for COc1ccc(OC)c(NS(=O)(=O)c2ccc(N3CCCC3=O)cc2)c1 ?
PostGolgi yeast: 3; CYP2C19 activ: 0.1; PostGolgi ctrl: 4; CYP2C9 inh: 19; CYP2C19 inh: 95*; CYP2C9 act: 0.8

Results for CC(C)(C)c1ccc(Cn2nnc3c(=O)[nH]c(C4CCCN(C(=O)Cc5cccs5)C4)nc32)cc1 (stereo unspecified) ?
PostGolgi yeast: -5; CYP2C19 activ: 0.7; PostGolgi ctrl: 11; CYP2C9 inh: 57*; CYP2C19 inh: 28; CYP2C9 act: 0.4

What do the screens show for `Nc1c(C2=NCCO2)nnn1Cc1ccccc1`?
PostGolgi yeast: 26; CYP2C19 activ: 1.1; PostGolgi ctrl: 18; CYP2C9 inh: -52; CYP2C19 inh: -6; CYP2C9 act: 1.5

What do the screens show for `CC(C)C(=O)NCCn1ccc2ccccc21`?
PostGolgi yeast: 15; CYP2C19 activ: 0.4; PostGolgi ctrl: 1; CYP2C9 inh: 35; CYP2C19 inh: 57*; CYP2C9 act: 0.7

What do the screens show for `Cc1nnc(SCC(=O)c2c(N)n(C)c(=O)n(C)c2=O)[nH]c1=O`?
CYP2C19 activ: 1.2; CYP2C9 inh: -4; CYP2C19 inh: -16; CYP2C9 act: 1

What do the screens show for `Cc1ccccc1NC(=O)/C(=C/c1ccccc1)c1ccccc1`?
PostGolgi yeast: -3; CYP2C19 activ: 0.7; PostGolgi ctrl: 31*; CYP2C9 inh: 26; CYP2C19 inh: 27; CYP2C9 act: 0.7

What do the screens show for `O=S(=O)(NC1c2cccc3cccc(c23)C1N1CCNCC1)c1ccccc1` (stereo unspecified)?
PostGolgi yeast: -5; CYP2C19 activ: 0.4; PostGolgi ctrl: 1; CYP2C9 inh: 19; CYP2C19 inh: 56*; CYP2C9 act: 0.8

Results for CCCC(O)(CCC)C(=O)NN1CCCCC1 ?
PostGolgi yeast: 5; CYP2C19 activ: 0.9; PostGolgi ctrl: -1; CYP2C9 inh: 41; CYP2C19 inh: 7; CYP2C9 act: 0.6

What do the screens show for `CC(=O)c1ccc(Nc2nc(=O)c3cccnc3s2)cc1`?
PostGolgi yeast: -1; CYP2C19 activ: 0.8; PostGolgi ctrl: 9; CYP2C9 inh: 41; CYP2C19 inh: 25; CYP2C9 act: 0.6

What do the screens show for `CCOC(=O)c1c(C=O)c(C)n(Cc2ccc(C)cc2)c1C`?
PostGolgi yeast: 16; CYP2C19 activ: 0.2; PostGolgi ctrl: 26; CYP2C9 inh: 96*; CYP2C19 inh: 76*; CYP2C9 act: 0

Results for COc1ccc(Oc2nc(Oc3ccc(OC)cc3)nc(Oc3ccc(OC)cc3)n2)cc1 ?
PostGolgi yeast: -4; CYP2C19 activ: 1.1; PostGolgi ctrl: -7; CYP2C9 inh: -13; CYP2C19 inh: -9; CYP2C9 act: 1.1

What do the screens show for `O=C(NCc1ccccc1)C1CCN(C(=O)NCc2ccccc2)CC1`?
PostGolgi yeast: -1; CYP2C19 activ: 1.1; PostGolgi ctrl: 3; CYP2C9 inh: 3; CYP2C19 inh: -7; CYP2C9 act: 1

What do the screens show for `CCSC1=C(C#N)C(c2ccc(Cl)cc2)C2=C(CCCC2=O)N1` (stereo unspecified)?
PostGolgi yeast: -5; CYP2C19 activ: 0.1; PostGolgi ctrl: 5; CYP2C9 inh: 94*; CYP2C19 inh: 94*; CYP2C9 act: 0.1

Results for O=C(NCC1CCCO1)c1coc2nc3ccccc3nc12 (stereo unspecified) ?
PostGolgi yeast: 15; CYP2C19 activ: 0.9; PostGolgi ctrl: -2; CYP2C9 inh: 0; CYP2C19 inh: 9; CYP2C9 act: 1

Results for COc1ccccc1NC(=O)N1CCc2[nH]c3ccc(Cl)cc3c2C1 ?
PostGolgi yeast: 4; CYP2C19 activ: 0.7; PostGolgi ctrl: 8; CYP2C9 inh: -60; CYP2C19 inh: 30; CYP2C9 act: 1.6

Source: PubChem (several laboratories)
